# ± gives the standard deviation of the averaged measurements.
# How the values were obtained:
# Experiment in all cases: promoter activity interaction Z-score (Lux/OD deviation from empty-vector control); higher = stronger promoter induction by the compound
# [1] = test system: E. coli BW25113 acrABp lux reporter
# In short: (§1)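 Wild-type E. coli BW25113 and three single-gene deletion strains, each carrying a low-copy luxCDABE promoter reporter, were grown at 37°C in 40 µl LB Lennox per well of a 384-well plate. Every compound was applied at four 1:2 dilutions in biological duplicates, and OD600 and luminescence were read every 30 min for 12 h. Integration covered 0–8 h for wild type and 1–9 h for deletion strains, and wells under 10% of the median growth value were removed. Scores are Z-transformed residuals of growth-normalised luminescence fitted against a control.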
# [2] = test system: E. coli BW25113 micFp lux reporter
# In short: as §1
# [3] = test system: E. coli BW25113 ompFp lux reporter
# In short: as §1
# [4] = test system: E. coli BW25113 robp lux reporter
# In short: as §1
# [5] = test system: E. coli BW25113 soxSp lux reporter
# In short: as §1
# [6] = test system: E. coli BW25113 tolCp lux reporter
# In short: as §1
# [7] = 0.063 µg/ml, genetic background: wild type
# [8] = 0.063 µg/ml, genetic background: ΔmarA
# [9] = 0.063 µg/ml, genetic background: Δrob
# [10] = 0.063 µg/ml, genetic background: ΔsoxS
# [11] = 0.13 µg/ml, genetic background: wild type
# [12] = 0.13 µg/ml, genetic background: ΔmarA
# [13] = 0.13 µg/ml, genetic background: Δrob
# [14] = 0.13 µg/ml, genetic background: ΔsoxS
# [15] = 0.25 µg/ml, genetic background: wild type
# [16] = 0.25 µg/ml, genetic background: ΔmarA
# [17] = 0.25 µg/ml, genetic background: Δrob
# [18] = 0.25 µg/ml, genetic background: ΔsoxS
# [19] = 0.51 µg/ml, genetic background: wild type
# [20] = 0.51 µg/ml, genetic background: ΔmarA
# [21] = 0.51 µg/ml, genetic background: Δrob
# [22] = 0.51 µg/ml, genetic background: ΔsoxS
smiles,measurement,setting,value
N=C(NCCCCCCNC(=N)NC(=N)Nc1ccc(Cl)cc1)NC(=N)Nc1ccc(Cl)cc1 [Chlorhexidine],promoter activity interaction Z-score,[1]; [7],0.528 ± 0.15
same,promoter activity interaction Z-score,[1]; [8],0.456 ± 1.1
same,promoter activity interaction Z-score,[1]; [9],-0.0468 ± 0.34
same,promoter activity interaction Z-score,[1]; [10],-0.413 ± 0.67
same,promoter activity interaction Z-score,[1]; [11],0.229 ± 0.18
same,promoter activity interaction Z-score,[1]; [12],-0.312 ± 0.48
same,promoter activity interaction Z-score,[1]; [13],-0.0734 ± 0.14
same,promoter activity interaction Z-score,[1]; [14],0.339 ± 0.46
same,promoter activity interaction Z-score,[1]; [15],0.27 ± 0.26
same,promoter activity interaction Z-score,[1]; [16],-0.147 ± 0.57
same,promoter activity interaction Z-score,[1]; [17],0.135 ± 0.15
same,promoter activity interaction Z-score,[1]; [18],0.108 ± 0.19
same,promoter activity interaction Z-score,[1]; [19],-0.0541 ± 0.33
same,promoter activity interaction Z-score,[1]; [20],0.0169 ± 0.15
same,promoter activity interaction Z-score,[1]; [21],0.0299 ± 0.11
same,promoter activity interaction Z-score,[1]; [22],0.236 ± 0.23
same,promoter activity interaction Z-score,[2]; [7],-0.138 ± 0.035
same,promoter activity interaction Z-score,[2]; [8],0.119 ± 0.018
same,promoter activity interaction Z-score,[2]; [9],-0.0387 ± 0.0014
same,promoter activity interaction Z-score,[2]; [10],-0.423 ± 0.21
same,promoter activity interaction Z-score,[2]; [11],-0.207 ± 0.061
same,promoter activity interaction Z-score,[2]; [12],-0.0564 ± 0.12
same,promoter activity interaction Z-score,[2]; [13],-0.0382 ± 0.027
same,promoter activity interaction Z-score,[2]; [14],-0.0137 ± 0.079
same,promoter activity interaction Z-score,[2]; [15],0.112 ± 0.098
same,promoter activity interaction Z-score,[2]; [16],-0.0647 ± 0.035
same,promoter activity interaction Z-score,[2]; [17],-0.172 ± 0.038
same,promoter activity interaction Z-score,[2]; [18],-0.0807 ± 0.32
same,promoter activity interaction Z-score,[2]; [19],-0.4228 ± 0.0029
same,promoter activity interaction Z-score,[2]; [20],-0.153 ± 0.15
same,promoter activity interaction Z-score,[2]; [21],-0.204 ± 0.03
same,promoter activity interaction Z-score,[2]; [22],0.196 ± 0.032
same,promoter activity interaction Z-score,[3]; [7],0.348 ± 0.12
same,promoter activity interaction Z-score,[3]; [8],0.307 ± 0.032
same,promoter activity interaction Z-score,[3]; [9],0.502 ± 0.096
same,promoter activity interaction Z-score,[3]; [10],0.129 ± 0.63
same,promoter activity interaction Z-score,[3]; [11],0.528 ± 0.026
same,promoter activity interaction Z-score,[3]; [12],-0.185 ± 0.099
same,promoter activity interaction Z-score,[3]; [13],0.2991 ± 0.00077
same,promoter activity interaction Z-score,[3]; [14],0.714 ± 0.18
same,promoter activity interaction Z-score,[3]; [15],0.176 ± 0.12
same,promoter activity interaction Z-score,[3]; [16],0.161 ± 0.18
same,promoter activity interaction Z-score,[3]; [17],0.332 ± 0.15
same,promoter activity interaction Z-score,[3]; [18],0.376 ± 0.19
same,promoter activity interaction Z-score,[3]; [19],0.552 ± 0.14
same,promoter activity interaction Z-score,[3]; [20],0.909 ± 0.66
same,promoter activity interaction Z-score,[3]; [21],0.866 ± 0.037
same,promoter activity interaction Z-score,[3]; [22],1.02 ± 0.32
same,promoter activity interaction Z-score,[4]; [7],0.375 ± 0.078
same,promoter activity interaction Z-score,[4]; [8],0.214 ± 0.35
same,promoter activity interaction Z-score,[4]; [9],0.423 ± 0.27
same,promoter activity interaction Z-score,[4]; [10],0.406 ± 0.057
same,promoter activity interaction Z-score,[4]; [11],0.674 ± 0.55
same,promoter activity interaction Z-score,[4]; [12],-0.0996 ± 0.54
same,promoter activity interaction Z-score,[4]; [13],0.374 ± 0.39
same,promoter activity interaction Z-score,[4]; [14],0.814 ± 0.61
same,promoter activity interaction Z-score,[4]; [15],0.416 ± 0.24
same,promoter activity interaction Z-score,[4]; [16],-0.53 ± 0.44
same,promoter activity interaction Z-score,[4]; [17],0.48 ± 0.31
same,promoter activity interaction Z-score,[4]; [18],0.422 ± 0.89
same,promoter activity interaction Z-score,[4]; [19],-0.214 ± 0.33
same,promoter activity interaction Z-score,[4]; [20],0.504 ± 0.37
same,promoter activity interaction Z-score,[4]; [21],0.258 ± 0.6
same,promoter activity interaction Z-score,[4]; [22],0.18 ± 0.19
same,promoter activity interaction Z-score,[5]; [7],-0.0504 ± 0.14
same,promoter activity interaction Z-score,[5]; [8],0.0857 ± 0.028
same,promoter activity interaction Z-score,[5]; [9],0.21 ± 0.1
same,promoter activity interaction Z-score,[5]; [10],0.0523 ± 0.26
same,promoter activity interaction Z-score,[5]; [11],0.0248 ± 0.062
same,promoter activity interaction Z-score,[5]; [12],0.0401 ± 0.18
same,promoter activity interaction Z-score,[5]; [13],-0.0238 ± 0.042
same,promoter activity interaction Z-score,[5]; [14],0.276 ± 0.16
same,promoter activity interaction Z-score,[5]; [15],0.0242 ± 0.039
same,promoter activity interaction Z-score,[5]; [16],0.138 ± 0.13
same,promoter activity interaction Z-score,[5]; [17],0.236 ± 0.22
same,promoter activity interaction Z-score,[5]; [18],0.165 ± 0.005
same,promoter activity interaction Z-score,[5]; [19],-0.166 ± 0.08
same,promoter activity interaction Z-score,[5]; [20],0.198 ± 0.063
same,promoter activity interaction Z-score,[5]; [21],-0.014 ± 0.063
same,promoter activity interaction Z-score,[5]; [22],-0.0376 ± 0.072
same,promoter activity interaction Z-score,[6]; [7],0.313 ± 0.44
same,promoter activity interaction Z-score,[6]; [8],0.0546 ± 1.2
same,promoter activity interaction Z-score,[6]; [9],0.212 ± 0.98
same,promoter activity interaction Z-score,[6]; [10],0.135 ± 0.81
same,promoter activity interaction Z-score,[6]; [11],0.112 ± 0.076
same,promoter activity interaction Z-score,[6]; [12],-0.214 ± 1.4
same,promoter activity interaction Z-score,[6]; [13],-0.155 ± 0.64
same,promoter activity interaction Z-score,[6]; [14],0.18 ± 2
same,promoter activity interaction Z-score,[6]; [15],-0.564 ± 0.81
same,promoter activity interaction Z-score,[6]; [16],-0.365 ± 0.86
same,promoter activity interaction Z-score,[6]; [17],0.568 ± 0.35
same,promoter activity interaction Z-score,[6]; [18],0.574 ± 0.065
same,promoter activity interaction Z-score,[6]; [19],-0.539 ± 0.4
same,promoter activity interaction Z-score,[6]; [20],0.431 ± 0.064
same,promoter activity interaction Z-score,[6]; [21],-0.613 ± 0.62
same,promoter activity interaction Z-score,[6]; [22],0.378 ± 0.96

# Source: the supplement of paper PMC12282887
